# FadD28 FP inh – inhibitors of Mycobacterium tuberculosis FadD28 bisubstrate binding; FadD28 bisubstrate probe binding, fluorescence polarization; inhibition, % at 12.5 µM; 360,000 compounds, 0.22% hits; in the data active = inhibition above about 8.5%, passing the limit was not always enough
# Y pestis TopoI – Y. pestis Topo-I inhibition via cleavage products; Y. pestis Topo-I cleavage product accumulation, plate reader; activity, % at 10 µM; 360,000 compounds, 0.064% hits; in the data active = activity above about 50%, passing the limit was not always enough
# PfHsp40 yeast – rescue of PfHsp40-mediated yeast toxicity; S. cerevisiae expressing PfHsp40, growth rescue, ATP luminescence; growth rescue, % at 12.5 µM; 340,000 compounds, 0.68% hits; in the data active = growth rescue above about 28%, passing the limit was not always enough;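 also: yeast W303a lacking pdr1 and pdr3 grown in galactose medium; growth measured after three days at 30 °C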
# Mtb BioA inh – inhibitors of Mycobacterium tuberculosis BioA enzyme; 360,000 compounds, 0.096% hits; inhibition, % at 9.99 µM; purified M. tuberculosis BioA enzyme, plate reader; in the data active = inhibition above about 40%
# PrP 5UTR inh – suppresses PrP 5' UTR mRNA reporter expression; 340,000 compounds, 0.35% hits; AID 488862; cell-based PrP 5' UTR mRNA reporter, plate reader; inhibition, % (test concentration not listed); in the data active = inhibition above about 52%
# PrP 5UTR single – prion 5' UTR mRNA inhibition, cherry-pick retest | 1,100 compounds, 48% hits | cell-based prion protein 5' UTR reporter, plate reader | AID 504592 | shares compounds with PrP 5UTR inh | inhibition, % at 2.5 µM; in the data active = inhibition above about 54%
# Hits are given with their value; i = inactive; ? = inconclusive; nt = not tested or not shown. Hits are enriched below; roughly 1.1% of the tested compounds scored in any of these assays.
SMILES,FadD28 FP inh,Y pestis TopoI,PfHsp40 yeast,Mtb BioA inh,PrP 5UTR inh,PrP 5UTR single
COc1ccc(NC(=O)C(=O)NCC(c2ccco2)N2CCc3ccccc32)cc1 (configuration not stated),i,i,i,i,53,80
C=C(CCO)C1=CCN(S(=O)C(C)(C)C)[C@@H]1CCO (some centres not stated),i,i,i,i,i,nt
Cc1ccc(C2(SCC(N)C(=O)O)c3ccccc3-c3ccccc32)cc1 (configuration not stated),i,i,i,nt,89,i
C=CC[n+]1c(-c2ccc(C)cc2)csc1Nc1ccc(NC(C)=O)cc1,i,i,i,nt,71,59
COc1cc2c(c(OC)c1OC)-c1ccc(SC)c(=O)cc1C(NC(=O)c1ccccc1)CC2 (configuration not stated),i,i,i,nt,55.6,83.5
CCCCc1c(C)c(C#N)c2nc3ccccc3n2c1NCCN(C)C,i,i,i,i,i,nt
COc1cc2sc(-c3ccccc3OC)c(-c3ccc(OCCN4CCCCC4)cc3)c2cc1OC,i,i,i,i,i,nt
CNc1nc2c(C)cccn2c(=O)c1C=NCc1ccccc1,i,i,i,i,78.4,i
Cc1c(C(=O)OC2CCCC2)[nH]c2c1C(=O)CC(c1ccco1)C2 (configuration not stated),i,i,i,i,61,73
CSc1nc(-c2ccc(C)cc2)nc(C(Cl)Cl)n1,i,i,i,nt,i,nt
CCN(CC)C(=O)C1CCCN(c2ccc([N+](=O)[O-])cc2[N+](=O)[O-])C1 (configuration not stated),i,i,i,nt,70,i
Cc1ccc2nc(NC(=O)c3ccccn3)sc2c1,i,i,i,i,88.7,86.2
C=C1C(=O)O[C@@H]2C[C@@H](C)[C@@H]3C=CC(=O)[C@@]3(C)[C@@H](OC(=O)CC(=O)O[C@H]3[C@@H]4C(=C)C(=O)O[C@@H]4C[C@@H](C)[C@@H]4C=CC(=O)[C@]43C)[C@H]12,i,i,i,i,95,98
Cc1ccc2nc(-c3ccccc3)nn2c1,i,i,i,i,61.2,?
CC(C)C[C@H](NC(=O)[C@@H]1CCCN1C(=O)[C@@H](N)Cc1ccc(O)cc1)C(=O)NCC(N)=O,i,i,i,i,84,i
Cc1c(C(=O)OCC(C)C)[nH]c2c1C(=O)CC(c1ccco1)C2 (configuration not stated),i,i,i,i,70,85
COc1ccc(OCC(=O)Nc2nc3c(s2)CCCC3)cc1,i,i,i,i,i,nt
CCCc1cc(-n2ccnc2)n2c(nc3ccccc32)c1C#N,i,i,i,i,i,nt
COC(=O)c1ccc2c(c1)C(NC(C)=O)CCc1cc(OC)c(OC)c(OC)c1-2 (configuration not stated),i,i,i,nt,i,nt
CCS(=O)(=O)N1CCCCN2[C@@H](CO)[C@@H](c3ccc(-c4ccc(C#N)cc4)cc3)[C@@H]2C1,nt,nt,nt,i,nt,nt
O=C(CSc1ccccn1)Nc1ccc(NC(=O)CSc2ccccn2)cc1,i,i,i,nt,i,nt
CC(C)Cn1c(-c2cccc(S(=O)(=O)N3CCOCC3)c2)n[nH]c1=S,i,i,i,i,76.7,i
NCC[C@H]1CC[C@@H](NS(=O)(=O)Cc2ccccc2)[C@H](CO)O1,nt,nt,nt,i,nt,nt
COc1cccc(/C=C/C(=O)OCC(=O)c2c[nH]c3ccccc23)c1,i,i,i,i,i,nt
Cc1c(C(=O)N(Cc2ccccc2)C(C)C)cnn1-c1ccccc1,i,i,i,i,i,nt
COc1ccc(C(=O)Oc2cccc3cccnc23)cc1[N+](=O)[O-],i,i,i,nt,i,nt
C[C@H]1CCCCO[C@H](CN(C)C(=O)NC2CCCCC2)[C@@H](C)CN([C@@H](C)CO)C(=O)c2cc(NS(C)(=O)=O)ccc2O1,nt,nt,nt,i,nt,nt
CCS(=O)(=O)N1CCCCN2[C@H](C1)[C@@H](c1ccc(C#Cc3ccccc3OC)cc1)[C@@H]2CO,nt,nt,nt,i,nt,nt
C[C@H]1CCCCO[C@H](CN(C)C(=O)Nc2ccc(F)cc2)[C@@H](C)CN([C@@H](C)CO)C(=O)c2cc(NC(=O)NC3CCCCC3)ccc2O1,nt,nt,nt,i,nt,nt
